The values that follow come from PubChem BioAssay (NCATS).

Where “and” joins values, the source holds several entries; their conditions need not be identical. Identical values can stand only once. Records with an inconclusive call do not appear. A number with no mark means an inactive call. Calls of active or inactive are those of the source. The call rests on the fitted dose curve; in most records, active means well fitted curve in the direction sought with a large enough effect; inconclusive means small, poorly fitted or top-dose-only effect, or another doubt; inactive means no such curve, though single readings can be large; an effect the other way counts as inactive or inconclusive.

Assay [1] deals with MCC-26. Briefly: qHTS assay to identify novel small-molecules to repurpose for Merkel cell carcinoma treatment (AID 1296009). Further: nearly all actives have a fitted effect of over 60% in size. Particulars: MCC and control cell lines, CellTiter-Glo viability, 72 h; series mostly up to 46 µM. The procedure, abridged:
(§1)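 72 hr, 37 degree celsius; NPC 8-pt / MIPE 11-pt dose response; compound pinned in DMSO; CellTiter-Glo, 10 min RT, luminescence; normalized to no-cell and DMSO controls.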
On the technique in general: In qHTS, concentration-response curves come from the screen itself.

Assay [2] relates to MKL-1. The description is as above. Particulars: MCC and control cell lines, CellTiter-Glo viability, 72 h; series mostly up to 46 µM. The essentials:
as §1
On the technique in general: Cellular ATP, detected with luciferase, serves as a proxy for viable cell number.

Assay [3] has as its system MKL-2. The assay is described as above. Particulars: MCC and control cell lines, CellTiter-Glo viability, 72 h; series mostly up to 46 µM. The essentials: as §1
For assay [4], the system named is NIH3T3. The description is as above. The note with it: MCC and control cell lines, CellTiter-Glo viability, 72 h; at 44.8 µM (top of the series) unless noted. The procedure, abridged:
as §1

In assay [5] the test system is UISO. Described as above. The note with it: MCC and control cell lines, CellTiter-Glo viability, 72 h; series mostly up to 46 µM. The essentials: as §1
Assay [6] deals with WaGa. The description is as above. The note with it: MCC and control cell lines, CellTiter-Glo viability, 72 h; series mostly up to 46 µM. The procedure, abridged: as §1
In assay [7] the test system is C33A. Briefly: Primary qHTS to identify gynecologic anti-cancer compounds using libraries of approved drugs and bioactive compounds (AID 1345084). Further: nearly all actives have a fitted effect of over 55% in size. Particulars: Gynecologic cancer cell panel viability, ATPlite luminescence, 48 h; series mostly up to 57.5 µM. The procedure, abridged: (§2)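 Five-concentration response, 48 h; readout is ATP-driven luciferase luminescence.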

Assay [8] concerns CASKI. Described as above. The note with it: Gynecologic cancer cell panel viability, ATPlite luminescence, 48 h; series mostly up to 57.5 µM. The essentials: as §2
Assay [9] deals with Es-2. Described as above. The note with it: Gynecologic cancer cell panel viability, ATPlite luminescence, 48 h; series mostly up to 57.5 µM. The essentials:
as §2

The test system of assay [10] is HeLa. The description is as above. Particulars: Gynecologic cancer cell panel viability, ATPlite luminescence, 48 h; series mostly up to 57.5 µM. The procedure, abridged: as §2
Assay [11] relates to Hek293T. Described as above. The note with it: Gynecologic cancer cell panel viability, ATPlite luminescence, 48 h, control line for the selectivity index; series mostly up to 57.5 µM. The procedure, abridged:
as §2

Assay [12] has as its system JEG-3. The assay is described as above. Particulars: Gynecologic cancer cell panel viability, ATPlite luminescence, 48 h; series mostly up to 57.5 µM. The essentials: as §2
Assay [13] relates to OV90. The assay is described as above. The note with it: Gynecologic cancer cell panel viability, ATPlite luminescence, 48 h; series mostly up to 57.5 µM. The procedure, abridged: as §2
Assay [14] deals with PA-1. Described as above. The note with it: Gynecologic cancer cell panel viability, ATPlite luminescence, 48 h; series mostly up to 57.5 µM. The procedure, abridged: as §2
Assay [15] has as its system SKOV3. Described as above. Particulars: Gynecologic cancer cell panel viability, ATPlite luminescence, 48 h; series mostly up to 57.5 µM. The procedure, abridged: as §2
In assay [16] the test system is Tov-21-G. Described as above. Particulars: Gynecologic cancer cell panel viability, ATPlite luminescence, 48 h; series mostly up to 57.5 µM. The essentials:
as §2

For assay [17], the system named is Tov112D. The description is as above. Particulars: Gynecologic cancer cell panel viability, ATPlite luminescence, 48 h; series mostly up to 57.5 µM. The essentials: as §2
Assay [18] is described as follows: Drug repurposing screens with cells derived from glioblastoma tumor samples (AID 1345199). Further: nearly all actives have a fitted effect of over 40% in size. Further: potency means the concentration at half of the fitted maximal effect. The note with it: GBM patient neurospheres viability, ATP luminescence, 48 h. The procedure, abridged:
(§3)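 Four patient lines of CD133+ GBM neurospheres were screened at several concentrations; hits were retested in those lines plus three slower-growing GBM lines, using 48-hour treatment and ATP-based viability.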

Assay [19] has as its system astro. The description is as above. Particulars: viability, ATP luminescence, 48 h; series mostly up to 45.9 µM. The essentials:
as §3

In assay [20] the test system is CAOV3. The assay is described as follows: Primary qHTS to identify gynecologic anti-cancer compounds using libraries of approved drugs and bioactive compounds (AID 1345084). Further: nearly all actives have a fitted effect of over 55% in size. Particulars: Gynecologic cancer cell panel viability, ATPlite luminescence, 48 h; series mostly up to 57.5 µM. The procedure, abridged: as §2
Setting [21] is: at 45.9 µM (top of the series), tumour line B.
[22] abbreviates: at 45.9 µM (top of the series), tumour line D.
[23] abbreviates: at 46 µM (top of the series), tumour line A.
Where [24] appears, read: at 46.1 µM (top of the series), tumour line C.
On the % scale 0 is the no-effect control and ±100 the full control effect.

Turning to `CN1CCC[C@@H]1Cc1c[nH]c2ccc(CCS(=O)(=O)c3ccccc3)cc12`, the Potency result in [1], in [2], in assay [3], in assay [5], in [6] and in assay [7] was “inactive” each time. Besides, the Potency result in assay [8], in assay [9], in [10], in assay [11], in assay [12] and in assay [13] was “inactive” each time. The Potency result in assay [14], in assay [15], in [16], in assay [17] and in assay [19] was “inactive” each time. Besides, in assay [4], the result was inactive. Further, in assay [18] (setting [21]), the activity, negative = cell killing was -21.2%. Further, the Potency in [18] (tumour line A) is 14.1 µM (active).

`OCC(CO)N[C@H]1C[C@](O)(CO)[C@@H](O)[C@H](O)[C@H]1O`: the Potency entry in assay [1], in assay [2], in [3], in assay [5], in assay [6] and in assay [7] was “inactive” each time. The Potency result in assay [20], in [8], in assay [9], in assay [10], in assay [11] and in [12] was “inactive” in each case. Also, the Potency result in [13], in assay [14], in assay [15], in assay [16], in assay [17] and in assay [19] was “inactive” each time. Moreover, the activity, negative = cell killing in assay [18] (setting [21]) was -9.88%; in [18] (setting [22]), 10.9%; in assay [18] (setting [23]) it was -13.3%; in assay [18] (setting [24]), -4.04%.

Consider `CC(C)(C(=O)O)c1ccc(C(O)CCCN2CCC(C(O)(c3ccccc3)c3ccccc3)CC2)cc1` (configuration not stated), for which the Potency result in assay [1], in [2], in [3], in assay [5], in [6] and in assay [7] was “inactive” each time. The Potency result in [8], in assay [9], in [10], in assay [11], in assay [12] and in assay [13] was “inactive” in each case. Besides, the Potency entry in assay [14], in assay [15], in assay [16], in assay [17] and in [19] was “inactive” in each case. The call in assay [4] was inactive. For the same compound, the activity, negative = cell killing in assay [18] (setting [21]) is 0.768%; in assay [18] (setting [22]), 0.91%; in assay [18] (setting [23]), -18.8%; in assay [18] (setting [24]) it was 14%.

For `CN1[C@@H]2CC[C@H]1CC(OC(=O)C(O)c1ccccc1)C2` (some centres not stated), the Potency entry in [1], in assay [2], in assay [3], in [5], in assay [6] and in assay [7] was “inactive” throughout. Also, the Potency result in assay [8], in assay [9], in [10], in assay [11], in assay [12] and in [13] was “inactive” throughout. Also, the Potency result in assay [14], in assay [15], in [16], in [17] and in [19] was “inactive” each time. The call in [4] was inactive. Moreover, the activity, negative = cell killing in assay [18] (setting [21]) was -0.798% and -13.6% and 4.01%; in assay [18] (setting [22]), -19% and -5.08% and -5.73%; in [18] (setting [24]) it was 11.2% and -12.9% and 5.16%.

Take `N[C@@H](CSSC[C@H](N)C(=O)O)C(=O)O`: the activity change, negative = cytotoxicity in assay [1] is 1% [at 0.597 µM]; in assay [2], 8.58% [at 0.597 µM]; in [3], 18.8% [at 0.597 µM]; in [5] it was 9.88% [at 0.597 µM]; in [6] it was 9.72% [at 0.597 µM]; in [7], 7.09% [at 0.462 µM]. Also, the activity change, negative = cytotoxicity is -5.94% [at 0.462 µM] in assay [20]; 7.1% [at 0.462 µM] in assay [8]; -1.97% [at 0.462 µM] in assay [9]; 1.97% [at 0.462 µM] in [10]; 4.09% [at 0.462 µM] in assay [11]; -2.56% [at 0.462 µM] in [12]. Moreover, the activity change, negative = cytotoxicity was 16.5% [at 0.462 µM] in [13]; -8.19% [at 0.462 µM] in assay [14]; 0% [at 0.462 µM] in assay [15]; 3.42% [at 0.462 µM] in [16]; 1.24% [at 0.462 µM] in assay [17]. The activity, negative = cell killing in assay [18] (setting [21]) is 7.37%; in assay [18] (setting [22]), 8.78%; in assay [18] (setting [23]), 8.9%; in assay [18] (setting [24]) it was -5.12%. Also, in assay [19], the Potency result is “inactive”.
